This is a sample that favours compounds with a hit; in the whole collection about 12% have one here.
G9a inh: blocks human histone lysine methyltransferase G9a; 8.8% of 350,000 active; G9a H3K9 monomethylation, AlphaScreen, 2 h; Potency, µM (top dose mostly 102 µM), most hits filed as inhibitors; AID 504332; Q96KQ7; further: nearly all actives have a fitted effect of over 75% in size
Target sequence (Q96KQ7 913-1193 limits assumed): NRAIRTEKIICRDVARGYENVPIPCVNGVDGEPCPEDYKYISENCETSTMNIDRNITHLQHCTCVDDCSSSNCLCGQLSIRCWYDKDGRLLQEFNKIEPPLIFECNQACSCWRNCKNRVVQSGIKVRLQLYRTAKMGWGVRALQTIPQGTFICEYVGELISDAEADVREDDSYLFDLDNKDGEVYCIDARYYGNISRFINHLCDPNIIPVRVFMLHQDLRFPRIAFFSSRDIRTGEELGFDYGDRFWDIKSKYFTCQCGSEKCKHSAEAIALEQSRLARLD
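AlphaScreen detection with an anti-monomethyl H3K9 antibody quantified product after a 2 h room-temperature reaction containing 500 nM biotinylated H3K9 peptide, 20 µM SAM and 20 nM enzyme, which had been preincubated 15 min with compound.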
PLK1 PBD block: PLK1 (human) polo-box domain binding inhibition | P53350 | Plk1 PBD binding of FITC phosphopeptide, fluorescence polarization | Potency, µM, most hits filed as inhibitors | 2.8% of 360,000 active; further: series mostly up to about 57 µM; nearly all actives have a fitted effect of over 65% in size
HP1b binding inh: blocks HP1-beta chromodomain binding to methylated histone tails. 0.56% of 390,000 active. Potency, µM (doses to about 114 µM), hits mostly inhibitors. AID 540317. AlphaScreen HP1-beta / biotin-H3K9me3 peptide binding. P83916; further: nearly all actives have a fitted effect of over 70% in size
Target sequence (P83916 whole entry, looked up): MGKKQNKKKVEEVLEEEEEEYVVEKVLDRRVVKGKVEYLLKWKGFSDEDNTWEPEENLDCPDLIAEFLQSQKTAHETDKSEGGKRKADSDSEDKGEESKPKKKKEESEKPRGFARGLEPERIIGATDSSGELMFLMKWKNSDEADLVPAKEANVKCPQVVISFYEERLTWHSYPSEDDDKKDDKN
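Compound inhibition of the preformed complex between 50 nM HP1-beta and 50 nM biotinylated H3K9me3 peptide was read by AlphaScreen. Buffer was PBS pH 7.4 with 0.01% Tween-20. Incubations ran 30 min at room temperature, with 10 ug/mL donor/acceptor beads.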
BAZ2B block: inhibitors of human BAZ2B bromodomain | AlphaScreen BAZ2B-H3K14Ac peptide displacement | Potency, µM (highest dose often 114 µM), actives largely listed as inhibitors | 4.4% of 360,000 active; further: nearly all actives have a fitted effect of over 60% in size
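Complex of BAZ2B and biotin-H3K14Ac (50 nM apiece) forms over 30 min at RT, then faces library compounds up to 110 uM for another 30 min; AlphaScreen beads added, 20 min dark incubation, luminescence read.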
Sfp inh: blocks B. subtilis Sfp PPTase activity; Biochemical Sfp PPTase activity, qHTS; Q9F4F7; AID 1490; Potency, µM, most hits filed as inhibitors; 3.5% of 310,000 active;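 further: the enzyme is Sfp with the accession as filed and its product quenches rhodamine fluorescence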
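Fluorescence-quenching assay: 15 nM Sfp-PPTase preincubated 15 min at room temperature with compound, then 5 uM rhodamine-CoA and 12.5 uM BHQ-2-labelled YbbR peptide added. Fluorescence (ex 525/em 598 nm) read at start and after 30 min; difference gives rate.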
JMJD2A Tudor: blocks the human JMJD2A Tudor domain; AlphaScreen JMJD2A-Tudor / H3K4me3 peptide binding; AID 504339; Potency, µM (titrated, usually from 114 µM), hits mostly inhibitors; 4.4% of 390,000 active; further: nearly all actives have a fitted effect of over 50% in size
Numbers stand for hits; i = inactive; ? = inconclusive; nt = no result given; [ ] = dose if it differs, or a comment. The call rests on the fitted dose curve; in most records, active means well fitted curve in the direction sought with a large enough effect; inconclusive means small, poorly fitted or top-dose-only effect, or another doubt; inactive means no such curve, though single readings can be large; an effect the other way counts as inactive or inconclusive.

SMILES | G9a inh | PLK1 PBD block | HP1b binding inh | BAZ2B block | Sfp inh | JMJD2A Tudor
C[C@@H]1[C@@H](Sc2ccccc2)CC(=O)O[C@@H]1c1ccc(-c2ccccc2)cc1 | nt | i | i | nt | i | i
COC(=O)c1c(C)oc2ccc(N(C(=O)c3ccncc3)S(=O)(=O)c3ccc(Br)cc3)cc12 | i | nt | i | i | nt | ?
Clc1ccccc1-c1nnc2sc(-c3ccc4c(c3)OCO4)nn12 | 1.8µM | 4.7µM | ? | i | 10µM | ?
COC(=O)c1c(-c2cccs2)csc1NC(=O)COc1c(C)ccc(C)c1C | 1.41µM | nt | ? | ? | nt | 79.4µM
CSc1ccccc1NC(=O)C1=CC(c2ccc(C)cc2)=NS(=O)(=O)N1C | 79µM | i | i | ? | i | i
CCN(CC)S(=O)(=O)c1ccc(NC(=O)CSc2nnc3c(n2)[nH]c2ccccc23)cc1 | nt | nt | i | nt | nt | i
C=CCOC(=O)C1=C(C)NC(C)=C(C(=O)OCC=C)C1c1ccco1 | ? | i | i | ? | i | i
C[C@H]1C=C2C=C[C@H](C)[C@H](CC[C@@H]3C[C@@H](O)CC(=O)O3)[C@H]2[C@@H](OC(=O)[C@@H](C)CCO)C1 | nt | nt | nt | nt | i | nt
Cc1ccc(-n2nnc(-c3nccs3)n2)cc1 | i | i | i | i | i | i
CCN(CC)CCNS(=O)(=O)c1ccc(OC)c(Br)c1 | 3.98µM | i | i | i | i | 56.2µM
CCOC(=O)CC(NC(=O)N1CCC(CN2CCC(C)CC2)CC1)c1ccccc1 (centres undefined) | i | nt | i | i | nt | i
COc1ccc(N2CCN(c3csc4ccc(Cl)cc4c3=O)CC2)cc1 | i | nt | i | 50µM | nt | ?
CCOc1ccc(NC(=O)c2cc(=O)c3ccc(C)c(C)c3o2)cc1 | i | nt | i | i | nt | i
COc1ccc(N2CCN(C(=O)CCC(=O)N3CC(C)Oc4ccc(C)cc43)CC2)cc1 (centres undefined) | 45µM | i | i | 40µM | i | ?
O=C(CSCc1ccc(Cl)cc1)Nc1ccc2c(c1)OCO2 | ? | i | i | i | i | i
CCO/C(C)=C1\C(=O)N(CC)c2ccccc21 | 50µM | i | i | i | i | i
Cc1ccc2oc(=O)c3cc(C(=O)NCCCN4CCN(C)CC4)sc3c2c1 | i | i | i | i | i | i
COc1ccc(NC(=O)NC(C)c2ccccc2)cc1 (centres undefined) | i | i | i | i | i | i
CCOC(=S)SCc1cn2ccccc2n1 | ? | i | i | i | 50µM | i
CCOC(=O)c1cccc(NS(=O)(=O)c2cc3c(cc2C)NC(=O)CO3)c1 | i | nt | i | i | nt | i
CN(C)CCCN(C(=O)c1ccco1)c1nc2ccc(F)cc2s1 | ? | i | i | nt | i | i
CNC(=O)c1csc(-c2ccc(Cl)cc2)n1 | i | i | i | i | i | i
CC(=O)OCc1nc2ccccc2s1 | i | i | i | i | i | i
COC(=O)c1ccc(-c2ccc(/C=N/N3C(=O)C4C5C=CC(CC5)C4C3=O)o2)cc1 (centres undefined) | nt | i | i | i | i | i
COc1ccc(-n2c(C)cc(C(=O)Cn3nc(C(=O)O)c4ccccc4c3=O)c2C)cc1 | ? | i | i | i | i | i
SMILES | G9a inh | PLK1 PBD block | HP1b binding inh | BAZ2B block | Sfp inh | JMJD2A Tudor
COc1ccc(Cn2nnnc2CN(Cc2cc3ccc(C)cc3[nH]c2=O)C2CCCC2)cc1 | 35µM | i | i | i | i | i
CCN1C/C(=C\c2cccc(C)c2)c2nc3ccccc3c(C(=O)O)c2C1 | i[0.501 µM] | nt | nt | ? | 79µM | nt
C=C1Nc2ccccc2C(=O)N1c1ccc(C(=O)N2CCN(C(=O)c3ccco3)CC2)cc1 | nt | nt | i | nt | nt | i
O=C(O)Cc1ccc(C(=O)c2ccc(Cl)cc2Cl)s1 | i | i | i | i | i | i
CC(=O)c1ccc(NS(=O)(=O)c2ccc3[nH]c4c(c3c2)CCCC4)cc1 | ? | nt | i | 79.4µM | nt | ?
Cn1ncc(C#N)c1NC(=O)C1CC(c2ccccc2Cl)=NO1 (centres undefined) | nt | 30µM | i | i | i | ?
O=C(Nc1ccc2c(c1)N(C1CCCC1)C(=O)c1ccccc1S2)c1ccccc1F | i | nt | i | i | nt | i
O=C(NC1CCCC1)C(c1cccs1)N(CC1CCCO1)C(=O)Cc1cccs1 (centres undefined) | 45µM | i | i | i | i | i
O=C(O)c1ccc(C2NCC(c3ccccc3Cl)c3c2[nH]c2ccccc32)cc1 (centres undefined) | i | i | i | i | i | ?
O=C(NN=Cc1ccc(O)c(O)c1)c1ccccc1 | nt | i | nt | nt | nt | nt
COc1ccc2c3c(cccc13)C(=O)N(O)C2=O | i | i | i | i | i | i
C/C(=N/Nc1ccccc1[N+](=O)[O-])c1ccc([N+](=O)[O-])cc1 | i[2.33 µM] | i | i | ? | i | i
CCCN1CCC2(CC1)NC(C(=O)O)Cc1c2[nH]c2ccccc12 (centres undefined) | 14µM | i | i | ? | i | i
O=C1C2CC=CCC2C(=O)N1CC1CCCO1 (centres undefined) | i | 23.8µM | i | i | i | ?
COc1ccc(N2CCN(c3oc(-c4ccco4)nc3C#N)CC2)cc1 | 25µM | i | ? | nt | i | 32µM
Cc1cccc(Cn2c(C)c(C)c3cc(C(=O)NCCN4CCOCC4)ccc32)c1 | 39.8µM | i | i | 56.2µM | i | 50.1µM
O=C(CN(c1ccc(Cl)cc1)S(=O)(=O)c1ccc(Cl)c([N+](=O)[O-])c1)NCCc1ccc(F)cc1 | i | i | i | i | i | i
COc1cc(OC)c2c(c1Cl)O[C@@]1(C2=O)[C@H](C)CC(=O)C[C@@H]1OC | i[21.5 µM] | nt | nt | nt | i | nt
COc1c(O)cccc1[C@@H](O)C1CCN(CCc2ccc(F)cc2)CC1 | nt | nt | i | nt | nt | i
COC(=O)c1c(Cl)c2n3ccccc3c(C)c(-c3ccccc3)c-2c1C(=O)OC | 8.91µM | 23.8µM | ? | ? | i | ?
CCOc1ccc2nc(NC(=O)CSc3nc(-c4ccccc4)c(C#N)c(=O)[nH]3)sc2c1 | ? | 21µM | ? | i | i | 50µM
CS(=O)(=O)N1CCN(c2ccccc2NC(=O)c2ccc([N+](=O)[O-])o2)CC1 | i | 3.4µM | ? | i | i | 3.2µM
FC(F)(F)c1cnc(NNC(=S)Nc2cccnc2)c(Cl)c1 | 22.4µM | ? | i | i | i | i
Cc1cc2nn(-c3ccc(Cl)cc3)nc2cc1N | 13µM | i | i | ? | i | i
Cc1ccc(S(=O)(=O)/N=C(/NC(=S)Nc2cccc(C)c2)c2ccccc2)cc1 | ? | ? | ? | i | 50µM | i
CC1(C)Cc2c(sc3ncnc(N)c23)CO1 | i | i | i | i | i | i
COc1cccc(CC(=O)OCC(=O)N(C)CC(=O)Nc2ccc(Cl)c(C(F)(F)F)c2)c1 | i | i | i | i | nt | i
O=[N+]([O-])c1ccccc1N/N=C/c1ccccc1 | i | i | i | i | i | i
Cc1noc2ncnc(N3CCCC(C(=O)Nc4cccc(C(F)(F)F)c4)C3)c12 (centres undefined) | i | nt | i | i | nt | i
CC(C)NCCOCCOc1ccccc1F | 4.5µM | i | ? | 50µM | i | 1.8µM
